Screening results deposited in PubChem BioAssay by National Center for Advancing Translational Sciences (NCATS).
A selection: hits, their analogues and other compounds. The true share with any hit is near 0.37%.
MBNL1-CUG inh = inhibitors of human MBNL1 binding to CUG repeat RNA; TR-FRET MBNL1-His/biotin-(CUG)12 binding, 665/545 ratio; Q9NR56; Potency, µM (titrated, usually from 57.5 µM), hits mostly inhibitors; actives 0.036% (n = 280,000); active means well fitted inhibition curve with a large enough effect in the signal ratio, with a control signal flat, not every such curve was filed as active; inconclusive means small, poorly fitted or top-dose-only effect, or effect the other way, or a change in a side signal; inactive means no such curve, though single readings can be large or run the other way; the % refers to the signal ratio
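Compound titration spanned 92 nM–58 uM against the MBNL1-His/biotin-(CUG)12 complex. After 60 min at room temperature with 5 nM streptavidin-XL665 and 0.055 ng/ul terbium anti-His, ratiometric 665/545 nm emission (Ex 340 nm) normalized to controls.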
Vif-A3F inh = Vif-A3F binding inhibition. HeLa A3F-eYFP + Vif (tagged APOBEC3F with the HIV-1 protein that degrades it), YFP fluorescence increase. Potency, µM (highest dose often 46.1 µM). actives 0.2% (n = 390,000); further: nearly all actives have a fitted effect of over 65% in size
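HeLa cells stably expressing Vif plus C-terminally eYFP-tagged A3F were seeded, incubated overnight at 37 deg C, dosed with compound, incubated overnight again at 37 deg C. Yellow fluorescence (Ex 488/Em 500-530) reported blocked Vif-mediated A3F-eYFP degradation.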
CBFb RUNX1 block = blocks binding between human CBF-beta and RUNX1; Q01196+Q13951; AlphaScreen CBFb-His/RUNX1-biotin binding, biochemical; Potency, µM (doses to about 59.8 µM), hits mostly inhibitors; 230,000 tested, under 10 active; AID 1477
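Compounds were screened at multiple concentrations against a preformed CBF-beta(His)/RUNX1(biotin) complex (30 nM of each) for 15 min at room temperature, followed by 90 min with nickel and streptavidin beads and AlphaScreen reading.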
Vif-A3G inh = Vif-A3G binding inhibition; actives 0.076% (n = 410,000); Potency, µM (titrated, usually from 46.1 µM), hits mostly inhibitors; Q9HC16; HeLa A3G-eYFP + Vif (tagged APOBEC3G with the HIV-1 protein that degrades it), YFP fluorescence, overnight; further: nearly all actives have a fitted effect of over 60% in size
Target sequence (Q9HC16 whole entry, looked up): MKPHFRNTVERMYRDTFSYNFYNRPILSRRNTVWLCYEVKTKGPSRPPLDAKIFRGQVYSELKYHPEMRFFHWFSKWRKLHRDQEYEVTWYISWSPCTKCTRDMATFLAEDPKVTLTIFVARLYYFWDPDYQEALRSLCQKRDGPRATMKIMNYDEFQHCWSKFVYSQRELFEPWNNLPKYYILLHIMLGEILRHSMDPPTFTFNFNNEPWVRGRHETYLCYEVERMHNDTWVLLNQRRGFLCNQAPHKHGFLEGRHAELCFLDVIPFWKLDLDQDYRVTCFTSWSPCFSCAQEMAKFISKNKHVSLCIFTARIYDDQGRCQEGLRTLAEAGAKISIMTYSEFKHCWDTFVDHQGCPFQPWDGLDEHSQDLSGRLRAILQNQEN
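Read-out is eYFP fluorescence (Ex 488/Em 500-530) from Vif-expressing HeLa A3G-eYFP cells; more signal means A3G escaped Vif-mediated degradation. Cells plated overnight, compound pinned in, incubated overnight at 37 deg C.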
Epigenetic reg = regulators of epigenetic silencing causing reporter derepression in mouse cells; AID 1865; actives 0.2% (n = 280,000); Potency, µM (top dose mostly 53.9 µM), actives largely listed as activators; murine LDR cells, GFP reporter derepression, 30 h; further: nearly all actives have a fitted effect of over 60% in size
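Reporter derepression read as number of fluorescent GFP-positive objects, 20-120 um in size, counted by laser-scanning cytometer. Mouse LDR line with an epigenetically silenced CMV-GFP locus; compound incubation 30 h, 37 C.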
TSG101-PTAP inh = blocks PTAP/TSG101 interaction to inhibit HIV-1 budding; Q99816; Fluorescence polarization, FITC-PTAP peptide / Tsg101 binding; Potency, µM (highest dose often 115 µM), hits mostly inhibitors; 340,000 tested, under 10 active; AID 493005; active means well fitted inhibition curve with a large enough effect in the main read-out, with a control signal flat, not every such curve was filed as active; inconclusive means small, poorly fitted or top-dose-only effect, or effect the other way, or a change in a side signal; inactive means no such curve, though single readings can be large or run the other way
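FP read-out: FITC-PTAP peptide, 50 nM final, binding Tsg101 binding domain, 10 uM final; 20 min, r.t.; 10 mM HEPES pH 7.5, 0.15 M NaCl, 0.01% Tween 20, 3 mM EDTA, 0.1 mM TCEP.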
MBNL1-CUG FRET = MBNL1-poly(CUG) RNA binding inhibition confirmed | Potency, µM (highest dose often 57.6 µM), actives largely listed as inhibitors | TR-FRET MBNL1-His / biotin-(CUG)12 binding, 60 min | actives 50% (n = 140) | shares compounds with MBNL1-CUG inh
MBNL1 AlphaScrn = MBNL1-CUG RNA binding inhibition, AlphaScreen validation. shares compounds with MBNL1-CUG inh. AlphaScreen MBNL1-His / biotin-(CUG)12 binding. Potency, µM (top dose mostly 57.7 µM), hits mostly inhibitors. actives 30% (n = 140). AID 493205
MBNL1 HTRF CS = counter-screen for MBNL1-poly(CUG) RNA binding inhibitors. AID 651843. His-Menin/biotin-MLL peptide TR-FRET counterscreen. actives 20% (n = 120). shares compounds with MBNL1-CUG inh. Potency, µM (highest dose often 57.6 µM), hits mostly inhibitors
Of the large screens only hits and unclear results are named; the others gave an inactive call (follow-up assays come after a bar, where shown). Unless noted, the call rests on the fitted dose curve; in most records, active means well fitted curve in the direction sought with a large enough effect; inconclusive means small, poorly fitted or top-dose-only effect, or another doubt; inactive means no such curve, though single readings can be large; an effect the other way counts as inactive or inconclusive.

Cc1ccsc1C(=O)C1CCCN(Cc2c(C)nn(C(C)C)c2C)C1 (centres undefined)	MBNL1-CUG inh 32µM | MBNL1-CUG FRET 41µM | MBNL1 AlphaScrn inactive | MBNL1 HTRF CS inactive
CCCn1cc(CN2CCCC(C(=O)c3cccc(OC)c3)C2)c(C)n1 (centres undefined)	none
CNc1ccc2oc(C[C@@H]3OC4(CC[C@@H]3C)O[C@H](C(C)C(=O)c3ccc[nH]3)[C@H](C)C[C@H]4C)nc2c1C(=O)O (some centres undefined)	none (no result: MBNL1-CUG inh, Vif-A3F inh, Vif-A3G inh, TSG101-PTAP inh)
CCn1cc(CN2CCCC(C(=O)c3cccc(OC)c3)C2)c(C)n1 (centres undefined)	MBNL1-CUG inh 50µM | MBNL1-CUG FRET inconclusive | MBNL1 AlphaScrn inactive | MBNL1 HTRF CS inactive
Cc1ccsc1C(=O)C1CCCN(Cc2ccc(-n3cccn3)cc2)C1 (centres undefined)	MBNL1-CUG inh 6.3µM | MBNL1-CUG FRET 3.3µM | MBNL1 AlphaScrn inconclusive | MBNL1 HTRF CS 18µM
CCN(CC)c1nc2ccccc2nc1C(=O)Nc1cccc(C(C)=O)c1	Vif-A3G inh inconclusive (no result: MBNL1-CUG inh, CBFb RUNX1 block, TSG101-PTAP inh)
Cc1occc1C(=O)Nc1ccccc1	none (no result: MBNL1-CUG inh, Vif-A3F inh, Vif-A3G inh, Epigenetic reg, TSG101-PTAP inh)
CN1CCC2(CC1)C(C#N)=C(N)NC(S)=C2C#N	MBNL1-CUG inh 4µM, Vif-A3F inh inconclusive, Vif-A3G inh inconclusive, TSG101-PTAP inh inconclusive | MBNL1-CUG FRET 33µM | MBNL1 AlphaScrn inactive | MBNL1 HTRF CS 16µM
